The campaign covered roughly 1,800 compounds. Fewer than 10 were called active. No rule for the calls is given here. These entries were drawn from the full list. Entries with a potency or affinity are not part of this list.
assay: antiviral activity against H1N1 influenza, dose response, cell-based, strain KY180 (AID 540254); conditions: H1N1 KY180 influenza antiviral cell-based screen; series mostly up to 40 µM; inhibition: at the top concentration

Compound	inhibition
Cc1cccc2sc(NNC(=O)c3ccc(S(=O)(=O)N4CCc5ccccc5C4)cc3)nc12	-2.51% (inactive)
CCOc1ccc(C(=S)NC2CCCCC2)cc1OC	-0.49% (inactive)
c1ccc2[nH]c(CSc3nc4ccccc4o3)nc2c1	-1.51% (inactive)
CCCCOC(=O)Nc1ccc(S(=O)(=O)Nc2cc(C)nc(C)n2)cc1	2.95% (inactive)
Cc1cc(C(=O)N/N=C/c2c(C)[nH]n(-c3ccccc3)c2=O)n[nH]1	-1.12% (inactive)
C=CCOc1cccc(/C=N/NC(=O)CC(=O)NC2CCCCC2)c1	0.5% (inactive)
O=C(CSc1n[nH]c(-c2ccccn2)n1)Nc1cccc(Cl)c1	-5.15% (inactive)
CN(C)CCCNC(=O)c1ccc(-c2cc(O)c3ncccc3c2)cc1	0% (inactive)
Oc1ccc(N=Nc2c(O)ccc3ccccc23)cc1	0% (inactive)
CC1=NN(c2ccc(C)cc2)C(=O)/C1=C\C=C\c1ccccc1	-2.51% (inactive)
Cc1ccc(C(=O)N/C(=C\c2cccc([N+](=O)[O-])c2)C(=O)NCc2ccncc2)cc1	3.8% (inactive)
CN(C)S(=O)(=O)c1ccc(NC(=O)CSc2ncnc3ccccc23)cc1	3.52% (inactive)
Cc1ccc(S(=O)(=O)C2(C(=O)NCc3ccc4c(c3)OCO4)CC2)cc1	0% (inactive)
O=C(Cn1cnc([N+](=O)[O-])n1)N/N=C/c1ccccc1O	2.53% (inactive)
Clc1cc2cccnc2c2ncccc12	-1.12% (inactive)
O=C(N/N=C(\Cc1ncc[nH]1)c1ccccc1)c1ccncc1	-1.51% (inactive)
CCOC(=O)Cc1nnc(NC(=O)C(CC)Sc2nncn2C)s1 (stereo not drawn)	1.97% (inactive)
Cc1ccc(NC(=O)COc2cccc3ccc(C)nc23)c(Br)c1	0.5% (inactive)
COc1cccc(N=Nc2ccc3ccccc3c2O)c1	2.01% (inactive)
Cn1c(SCC(=O)NC2CC2)nnc1-c1ccccn1	1.12% (inactive)
COc1cc(O)c(/C=N/NC(=O)c2ccncc2)c(OC)c1[N+](=O)[O-]	-0.49% (inactive)
COC(=O)c1c(C)oc2ccc(N(C(=O)c3ccncc3)S(=O)(=O)c3ccc4ccccc4c3)cc12	-0.56% (inactive)

Compound	inhibition
CC(=NNC(=S)N1CC2CCC(CC2)C1)c1nccs1	-3.44% (inactive)
CCOc1cccc(/C=N/NC(=O)c2cccnc2)c1O	0% (inactive)
O=C(N/N=C/c1cc(O)ccc1Br)c1cccnc1	0% (inactive)
COc1cccc2c(=O)n(CC(=O)Nc3ccc(F)cc3F)ccc12	0% (inactive)
CC(c1ccccc1)n1c(CO)nc2ccccc21 (stereo not drawn)	0% (inactive)
O=C(Nc1nc(-c2ccccn2)cs1)c1ccco1	1.51% (inactive)
O=C1/C(=C/c2ccc(O)c(O)c2)SC(=S)N1Nc1ccccc1	-0.56% (inactive)
CN1CCN(c2ccc(N)cc2)CC1	-0.5% (inactive)
COC(=O)Cn1c(=O)c2c(nc3n2CC(C)CN3c2ccc(C)c(C)c2)n(C)c1=O (stereo not drawn)	0.5% (inactive)
CCCNC(=O)COC(=O)/C=C/c1ccco1	-0.5% (inactive)
CC(C)CCNC(=O)CCC(=O)NNc1nc2ccccc2c2nc(-c3ccccc3)nn12	-0.56% (inactive)
CCOc1ccc(NS(=O)(=O)c2ccc(NS(=O)(=O)c3ccc(SC)cc3)cc2)cc1	0.67% (inactive)
COc1ccc(C(C)=O)cc1COC(=O)[C@H](Cc1ccccc1)NC(=O)c1ccco1	2.46% (inactive)
CC(C)CC(C(=O)OCC(=O)Nc1ncc(Cl)cc1Cl)N1C(=O)c2ccccc2C1=O (stereo not drawn)	0.56% (inactive)
CCN1/C(=C/c2ccc3cc(C)cc(C)c3[n+]2CC)Sc2cc(C)ccc21	-2.95% (inactive)
Cc1ccc(O)c(N=NC2=C(O)CC(C)(C)CC2=O)c1	-1.12% (inactive)
Cc1cc2cc(CNC(=O)NC3CCCCC3)ccc2n1C	-0.56% (inactive)
COc1ccc(C(=O)N/N=C(\C)c2ccccn2)cc1OC	-2.91% (inactive)
Cc1ccc(NCCCn2cnc(C(=O)Nc3ccc(C)c(C)c3)n2)cc1C	3.93% (inactive)
COC(=O)c1cc(S(=O)(=O)N2CCCCCC2)c[nH]1	2.91% (inactive)
O=C(O)c1ccc(N2C(=O)/C(=C/c3ccc(-c4ccc([N+](=O)[O-])cc4)o3)C=C2c2ccccc2)cc1	0.25% (inactive)
O=C(N/N=C/c1cc([N+](=O)[O-])ccc1O)c1cccc(N2CCCC2=O)c1	0.22% (inactive)

Compound	inhibition
O=C(NCc1ccccn1)C(=O)N/N=C/c1ccccc1O	-2.01% (inactive)
CCCN1C(=O)/C(=C2\SC(N3CCCCC3)=NC2=O)c2ccccc21	-4.25% (inactive)
CCN(Cc1ccccc1)c1ccc(N=Nc2nn(C)c(C)c2[N+](=O)[O-])cc1	-1.12% (inactive)
CCOC(=O)N1CCN(c2c(NCCc3ccccc3)c(=O)c2=O)CC1	9.34% (inactive)
CCOc1ccc(-n2c(SCC(=O)Nc3ccccc3C)n[nH]c2=O)cc1	1.27% (inactive)
COc1cc(C=O)ccc1OCC(=O)Nc1ccc2c(c1)OCO2	-0.98% (inactive)
CC1=NN(c2ccccc2)C(=O)/C1=C/c1c(O)n(-c2ccc(F)cc2)[nH]c1=O	2.01% (inactive)
Cc1cc(C)cc(N2C(=O)C3NN=C(C(=O)OCc4ccccc4)C3C2=O)c1 (stereo not drawn)	0.5% (inactive)
O=C1CCC(=O)N1CCC(c1ccc(F)cc1)c1ccco1 (stereo not drawn)	1.27% (inactive)
CN(C)c1ccc(N=Cc2ccco2)cc1	-2.91% (inactive)
COc1cccc(C(=O)O/N=C(\N)c2ccncc2)c1	-0.25% (inactive)
Cc1ccc(NC(=O)N2CCCCCC2)cc1C	0% (inactive)
CCN(CC)CCN1C(=O)c2oc3ccc(F)cc3c(=O)c2C1c1ccncc1 (stereo not drawn)	0% (inactive)
CN(CC(=O)NCc1ccccn1)S(=O)(=O)c1ccc(Br)cc1	0% (inactive)
CC(=O)Nc1cccc(NC(=O)CSc2nn3c(=O)c(C)nnc3s2)c1	0.5% (inactive)
Cc1ccn(CC(=O)N/N=C/c2cc([N+](=O)[O-])ccc2O)n1	-1.27% (inactive)
Cc1cccc(NC(=O)CCN2C(=O)c3ccccc3S2(=O)=O)c1C	2.53% (inactive)
O=C(CN1C(=O)C2CCCCC2C1=O)Nc1nc(-c2ccccn2)cs1 (stereo not drawn)	-4.7% (inactive)
Cc1c(N=Nc2c(O)n(Cc3ccccc3)c(=O)[nH]c2=O)c(=O)n(-c2ccccc2)n1C	-1.51% (inactive)
C=CC(=O)Nc1ccc(N(C)c2ccnc(Nc3ccc(N4CCN(C)CC4)cc3)n2)cc1	-2.51% (inactive)
CC(=O)N(Cc1ccc(F)cc1)C1=C(NCCc2ccccc2)C(=O)c2ccccc2C1=O	-5.15% (inactive)
O=C(O)c1ccc(N=Nc2c(O)ccc3ncccc23)cc1	0% (inactive)

Compound	inhibition
Cc1nc2sccn2c(=O)c1S(=O)(=O)Nc1cccc(Cl)c1C	-0.25% (inactive)
CC(=NNC(=S)N1CC2CCC(CC2)C1)c1ccncn1	-2.95% (inactive)
Clc1ccc(OCc2nc(-c3ccncc3)no2)c(Br)c1	-0.56% (inactive)
CN1C(=O)/C(=C/c2cc(N=Nc3ccccc3)ccc2O)SC1=S	-5.15% (inactive)
O=C(CSc1ccc(-c2ccccn2)nn1)Nc1ccc(F)c(F)c1	0.25% (inactive)
COc1ccc(N2CCN(C(=O)CCC(=O)N3CCOc4ccc(Cl)cc43)CC2)cc1	-1.47% (inactive)
Cc1ccc2ccc3cccnc3c2n1	-2.01% (inactive)
Cc1noc(/C=C/N(C)C)c1S(=O)(=O)N1CCCC(C(=O)NC2CCCCC2)C1 (stereo not drawn)	2.53% (inactive)
COc1ccc(N=Nc2cc(OC)c(N)cc2OC)cc1	-1.51% (inactive)
O=C(NC(=S)NNC(=O)c1ccccc1O)c1ccco1	1.27% (inactive)
CC1COCC(C)N1C1=C(Cl)C(=O)c2ccccc2C1=O (stereo not drawn)	-2.95% (inactive)
COc1ccccc1N1CCN(C2CCCN(C(=O)c3cccc(-c4ccco4)c3)C2)CC1 (stereo not drawn)	-2.46% (inactive)
Clc1ccc(-c2ccc(-c3nn4c(-c5ccco5)nnc4s3)o2)cc1	-2.46% (inactive)
CCCCCn1cnc2c(sc3nc4c(cc32)CSC(C)(C)C4)c1=O	0% (inactive)
CCN(CC)C(=O)C1CCCc2c1[nH]c1ccc(Cl)cc21 (stereo not drawn)	-1.51% (inactive)
CC(NC(=O)C(=O)NN=C1CCCCCCC1)c1ccccc1 (stereo not drawn)	-0.5% (inactive)
COc1ccc(NC(=O)CSc2n[nH]c(-c3ccccn3)n2)cc1	-3.8% (inactive)
O=C(N/N=C/c1c(O)n(C2CC2)c(=S)[nH]c1=O)c1ccccc1O	0.56% (inactive)
Cc1ccc(NC(=O)CSc2nnc(C)c(=O)n2N)c(C)c1	1.57% (inactive)
Cc1ccc(CN2CCC(n3nccc3NC(=O)CCCc3ccccc3)CC2)o1	0% (inactive)
O=C1CCCN1CC(=O)N1CCCC(N2CCN(c3cccc(Cl)c3)CC2)C1 (stereo not drawn)	0.67% (inactive)
CCNC(=O)CC1C(=O)N(c2ccc(F)cc2)C(=O)N1Cc1ccc(OC)cc1 (stereo not drawn)	1.27% (inactive)

Compound	inhibition
O=C1C=C(c2c(O)ccc3ccccc23)c2ccccc2C1=O	-2.46% (inactive)
CCOC(=O)C1=C(C)n2c(s/c(=C/c3cccc([N+](=O)[O-])c3)c2=O)=NC1c1ccc(O)c(OC)c1 (stereo not drawn)	-1.27% (inactive)
CCC(C(=O)N/N=C(\C)c1cccnc1)c1ccccc1 (stereo not drawn)	0.98% (inactive)
CN(CCCC(=O)O)c1ccc(N=Nc2ccc([N+](=O)[O-])cc2)cc1	0% (inactive)
COc1cccc(C(=O)NN2c3ccccc3CCc3ccccc32)c1	0% (inactive)
N#C/C(=C/c1cn(-c2ccccc2)nc1-c1cccc(OCc2ccc(F)cc2)c1)C(=O)NCCCn1ccnc1	-5.59% (inactive)
CC1NC(=O)NC1CCCCCC(=O)Nc1ccc(F)c(Cl)c1 (stereo not drawn)	0% (inactive)
CCOC(=O)C(C(C)=O)c1c(Br)c(O)c(O)c2c(C(=O)c3ccc(C)cc3)coc12 (stereo not drawn)	-2.53% (inactive)
Cc1ccc(-n2c(SCC(=O)NCc3ccco3)nc3c([nH]c4ccccc43)c2=O)cc1	-0.49% (inactive)
CC(C)CC1Nc2ncnc(N3CCN(c4ccccc4)CC3)c2N(Cc2ccccc2)C1=O (stereo not drawn)	-0.56% (inactive)
C[C@@H](C(=O)Nc1nc(-c2ccccn2)cs1)N1C(=O)C2CCCCC2C1=O (stereo partly drawn)	0.5% (inactive)
COc1ccc(C2(c3ccc(OC)cc3)NC(=O)N(CC(=O)Nc3ccc(OC(F)F)cc3)C2=O)cc1	-2.95% (inactive)
Cn1nc(CC(=O)NC2CCCCCC2)c2ccccc2c1=O	1.25% (inactive)
O=C(CCS(=O)(=O)c1ccc(F)cc1)Nc1nc(-c2ccccn2)cs1	-4.7% (inactive)
COc1ccc(C2C(C#N)=C(N)Nc3onc(C(C)(C)C)c32)c(OC)c1 (stereo not drawn)	0.25% (inactive)
Oc1cccc(/C=N/NC(=S)Nc2cccnc2)c1O	0.22% (inactive)
CCOC(=O)c1c(C)[nH]c(C(=O)N/N=C/c2cc([N+](=O)[O-])ccc2O)c1C	-1.27% (inactive)
Cc1[nH]c2ccccc2c1C(c1ccccn1)c1c(C)[nH]c2ccccc12	0.5% (inactive)
Cc1[nH]c2ccccc2c1SCC(=O)N1CCOCC1	1.25% (inactive)
Cc1ccc(S(=O)(=O)NCc2ccc3c(c2)cc(C)n3C)cc1	-2.91% (inactive)

Source: PubChem BioAssay AID540254 (Southern Research Specialized Biocontainment Screening …, 2011)
